# Screens from PubChem BioAssay.
# Rows were chosen to be rich in hits. Some 0.99% of all compounds tested hit in one or more screens of this group.
# TRHR agonist-1: activates the human TRH receptor; TRHR cells, calcium flux fluo-8, FDSS agonist mode; 0.18% of 360,000 active; activation, % at 2 µM; P34981; in the data active means activation above about 30%; further: 0% is about no effect
#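 Fluo-8-loaded TRHR cells; 10 s baseline, compound added, kinetic Ca2+ fluorescence read 1/s, agonist mode.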
# TRPV1 agonist: activates the human vanilloid receptor TRPV1. Q8NER1. TRPV1-expressing cells, Fluo-8 calcium influx, agonist mode. activation, % at 8.33 µM. 0.19% of 320,000 active; in the data active means activation above about 80%; inconclusive means between about 30% and that limit; further: 0% is about no effect
#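 TRPV1-expressing cells were cultured overnight at 35.5C and loaded with Fluo-8 calcium dye for 40 to 90 min at room temperature. After a 10 s baseline, compound was added and calcium influx was read kinetically for 3 min (ex 480/em 520 nm).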
# TRPV1 PAM: human TRPV1 potentiation | Q8NER1 | TRPV1-expressing cells, Fluo-8 calcium influx, capsaicin EC20 potentiation | potentiation, % at 8.33 µM | 0.02% of 320,000 active | AID 540277; in the data active means potentiation above about 80%; inconclusive means between about 30% and that limit; further: 0% is about no effect
#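 TRPV1-expressing cells were cultured overnight at 35.5C and loaded with Fluo-8 calcium dye for 40 to 90 min at room temperature. After a 10 s baseline, compound was added and calcium influx was read kinetically for 3 min (ex 480/em 520 nm).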
# TRHR enhancer-1: allosteric enhancers of human TRH receptor. P34981. TRHR cells, fluo-8 calcium fluorescence, EC20 TRH enhancement. enhancement, % at 2 µM. 0.66% of 360,000 active; in the data active means enhancement above about 30%; further: 0% is about no effect
#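 Enhancer read-out: after compound pinning and an initial kinetic agonist-mode read, an EC20 of TRH (10 nM final) was injected and fluo-8 calcium signal (Ex 480/Em 530) followed at 1 s/cycle for 100 cycles in TRHR-expressing cells.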
# TRPML1 inh: blocks the human TRPML1 channel; activity change, negative = inhibition, % (no concentration beside the values); TRPML1-inducible cells, Ca2+ dye fluorescence, FDSS; active compounds read low; inhibition of EC80 agonist-evoked calcium signal; 0.02% of 390,000 active; Q9GZU1; AID 624415; in the data active means activity change below about -50%; inconclusive means between about -30% and that limit;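 further: stimulus is agonist 54-4 at its EC80 concentration; on the % scale 0 is the no-effect control and ±100 the full control effect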
# Target sequence (Q9GZU1 whole entry, looked up): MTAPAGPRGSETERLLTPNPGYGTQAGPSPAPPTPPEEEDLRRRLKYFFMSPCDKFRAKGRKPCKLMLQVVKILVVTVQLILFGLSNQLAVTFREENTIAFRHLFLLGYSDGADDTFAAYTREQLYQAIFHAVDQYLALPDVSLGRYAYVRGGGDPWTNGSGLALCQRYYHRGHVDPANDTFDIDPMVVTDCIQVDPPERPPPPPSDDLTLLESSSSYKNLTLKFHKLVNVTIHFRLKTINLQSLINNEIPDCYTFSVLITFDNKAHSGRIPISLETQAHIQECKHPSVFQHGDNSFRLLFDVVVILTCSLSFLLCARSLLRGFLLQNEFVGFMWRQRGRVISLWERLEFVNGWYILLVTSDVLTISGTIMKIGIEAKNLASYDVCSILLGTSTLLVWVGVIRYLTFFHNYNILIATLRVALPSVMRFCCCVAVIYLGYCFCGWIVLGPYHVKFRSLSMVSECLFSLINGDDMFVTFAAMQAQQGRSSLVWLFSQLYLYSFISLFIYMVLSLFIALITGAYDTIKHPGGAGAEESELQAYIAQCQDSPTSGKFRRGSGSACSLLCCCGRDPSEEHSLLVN
#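 Calcium fluorescence in TRPML1-DL cells induced overnight with Tet: a 110 s read after compound pin addition, then a 110 s antagonist read after challenge with 54-4 at 4 uM final (EC80).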
# TRPML1 agonist: human mucolipin-1 channel agonism; Q9GZU1; TRPML1-expressing cells, Ca2+ dye fluorescence, FDSS; activation, % (test concentration not listed); 0.12% of 410,000 active; in the data active means activation above about 50%; inconclusive means mostly about 30% to 49%; further: 0% is about no effect
#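 Agonist activity was taken from a 110 s kinetic Ca2+ dye read on the FDSS after pinning compounds onto TRPML1-DL cells. The cells were seeded at 1,500/well with Tet inducer, incubated about 16 h, then dye-loaded at room temperature.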
# TRHR enhancer-2: confirmation of human TRH receptor allosteric enhancers; shares compounds with TRHR enhancer-1; TRH receptor cell assay, enhancer confirmation qHTS; activity change, negative = inhibition, % at 46.1 µM; 970 tested, under 10 active; AID 493076;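 further: compound effect scored on response to added TRH at EC20 of 10 nM; 0% is about no effect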
# TRHR agonist-2: confirmation of human TRH receptor agonists; shares compounds with TRHR enhancer-1; TRHR-expressing cells, agonist activation read-out; Potency, µM (doses to about 46.1 µM), for inactives: at the highest dose activation, usual class: activators; 8% of 970 active; further: potency means the concentration at half of the fitted maximal effect; 0% is about no effect; nearly all actives have a fitted effect of over 75% in size
# The depositor's hits bear a star; ? = inconclusive; / = no result shown. Unless noted, the call rests on the fitted dose curve; in most records, active means well fitted curve in the direction sought with a large enough effect; inconclusive means small, poorly fitted or top-dose-only effect, or another doubt; inactive means no such curve, though single readings can be large; an effect the other way counts as inactive or inconclusive.
SMILES,TRHR agonist-1,TRPV1 agonist,TRPV1 PAM,TRHR enhancer-1,TRPML1 inh,TRPML1 agonist,TRHR enhancer-2,TRHR agonist-2
COC(=O)c1c(C(=O)OC)c(-c2ccc(F)cc2)n2c1CS(=O)C2 (stereo not given),-0.1,-7.0,25.6,-1.8,-18.9,0.4,/,/
Cc1cccc(C(=O)OCc2cc3ccccc3[nH]c2=O)c1,-0.2,3.0,-32.3,0.2,1.5,3.2,/,/
O=C(O)CCc1cc(F)c(S(=O)(=O)N2CCN(S(=O)(=O)c3ccc4c(c3)OCCO4)CC2)cc1F,-1.9,/,/,10.4,/,/,/,/
O=C(c1cc2ccccc2oc1=O)N1CCCCCCC1,0.0,1.4,0.0,56.4*,0.7,0.5,-4.3,-0.6%
Cc1onc(-c2ccccc2Cl)c1C(=O)NNC(=O)c1ccc(F)cc1,-0.3,-2.0,3.7,-0.4,-5.5,-0.2,/,/
O=Cc1ccc(OCc2ccc3c(c2)OCO3)cc1,25.9,6.2,-9.2,-1.1,/,/,-5.3,2.1%
CCOC(=O)N1CCN(c2ccc(Cl)cc2)CC1,-0.4,?,-15.4,1.9,-20.9,2.8,/,/
CCOc1ccc(NC(=O)Cc2c(O)c3ccccc3[nH]c2=O)cc1,0.2,-1.1,24.4,6.9,24.6,-0.4,/,/
Clc1cccc[n+]1CCCCCC[n+]1ccccc1Cl,/,/,/,/,/,-0.6,/,/
CN(CCCc1cnc[nH]1)C(=S)NCCCN(Cc1ccc(Cl)cc1)c1ccc(Br)cn1,/,/,/,/,/,-0.3,/,/
CC(C)=CCc1c(O)ccc(C(=O)Cc2ccccc2)c1O,2.5,11.4,0.4,67.4*,0.4,11.1,0.4,?
NNC(=O)c1ccc(COc2ccc(Br)cc2)o1,-0.2,?,-29.9,-3.2,-12.3,-0.4,/,/
CC1CCN(Cc2c(C(=O)N/N=C/c3ccc(C(C)C)cc3)nnn2-c2nonc2N)CC1,0.9,2.7,-17.3,52.1*,16.1,1.4,3.8,1.8%
N#Cc1nc(-c2ccc(OCc3ccccc3Cl)cc2)oc1N1CCCCCC1,/,/,/,/,/,-0.6,/,/
COC(=O)c1cc2sccc2n1CC(=O)Nc1cccc(SC)c1,-0.1,1.1,16.1,44.9*,-4.5,2.3,0.7,3.9%
COc1ccccc1C(=O)Oc1ccc2c(c1)O/C(=C\c1ccncc1)C2=O,29.2,12.1,6.2,-3.1,-9.3,25.3,-7.7,?
O=C(CSc1nnc(-c2ccccc2)c(-c2ccccc2)n1)NCc1ccco1,-0.3,5.1,-1.5,61.5*,31.0,4.1,-12.6,1.7%
CC1CCN(C(=O)Cn2c(=O)n(CCCC(=O)NCc3ccco3)c(=O)c3sccc32)CC1,-0.8,1.3,2.1,-7.8,-9.1,-0.6,/,/
COc1ccc(Cn2c(=O)[nH]c3cc(C(=O)N4CCN(Cc5ccccc5)CC4)ccc3c2=O)cc1,0.2,0.2,-5.0,-0.7,36.4,0.3,/,/
Brc1cccc[n+]1CCCC[n+]1ccccc1Br,/,/,/,/,/,-0.4,/,/
Cc1cc(C)n(-c2nc3nonc3nc2-n2nc(C)cc2C)n1,0.0,-0.9,-2.8,54.2*,20.2,0.2,-3.9,4.1%
CC(=O)c1cc(NC(=O)c2ccc(C)cc2)c(=O)oc1/C=C/N(C)C,29.1,?,-8.7,-0.7,-5.9,13.8,3.6,20.6µM*
CC(=Nc1cccc(O)c1)c1sc2ccccc2c1O,29.1,8.8,?,14.0,-14.2,7.9,-2.5,?
CCCCSc1nc2c(cnn2-c2ccc(Cl)cc2)c(=O)[nH]1,-0.2,/,/,41.5*,-5.4,-0.2,-0.5,-0.5%
COc1ccc(COC(=O)C2=C(C)NC(=O)NC2c2ccccc2)cc1 (stereo not given),0.1,1.4,11.7,43.9*,42.3,0.9,-5.1,0.4%
